{
  "source": "the OligoGym collection",
  "data": [
    {"target": "ACAD10", "assay": "pooled miR-30 sensor sort-seq; sequence = guide strand", "conditions": "shRNA", "values": [
      {"sequence": "TAATCCTGAACTCCCTCTCTAT", "sensor-assay potency score (higher = more potent)": -1.27},
      {"sequence": "TTCCAGTCCATACACCGTCAGA", "sensor-assay potency score (higher = more potent)": -1.34},
      {"sequence": "TTCACAGAGATCAAGAACGTTA", "sensor-assay potency score (higher = more potent)": 0.0116},
      {"sequence": "TTCAGCTTTGGCTTTCTCCTTG", "sensor-assay potency score (higher = more potent)": -0.097},
      {"sequence": "TACAGCTCTCTGACAGGTGGAG", "sensor-assay potency score (higher = more potent)": -0.377}
    ]},
    {"target": "ACAP2", "assay": "pooled miR-30 sensor sort-seq; sequence = guide strand", "conditions": "shRNA", "values": [
      {"sequence": "TATATTCTAACTTAGAATCATC", "sensor-assay potency score (higher = more potent)": -0.946},
      {"sequence": "TAATCTGAAGCACATAATCGAG", "sensor-assay potency score (higher = more potent)": -1.42},
      {"sequence": "TAACTTAGAATCATCACTGGAG", "sensor-assay potency score (higher = more potent)": 0.563},
      {"sequence": "TACTTCTGACTGAACTTTGGGC", "sensor-assay potency score (higher = more potent)": 0.208},
      {"sequence": "TGATTGAAGAACATTAATCTGA", "sensor-assay potency score (higher = more potent)": 0.0917},
      {"sequence": "TTTAGCTGTATACATTAGGGGG", "sensor-assay potency score (higher = more potent)": -0.7},
      {"sequence": "TTATTCTGTATTGAAAACCAGC", "sensor-assay potency score (higher = more potent)": -0.889},
      {"sequence": "TTTAACAAAGTTCTGAAGCTGT", "sensor-assay potency score (higher = more potent)": 0.177},
      {"sequence": "TTTGGTTGACATTAGCACCATT", "sensor-assay potency score (higher = more potent)": -0.325},
      {"sequence": "TTTAGGATTTCTGATCTCCTTT", "sensor-assay potency score (higher = more potent)": -0.154},
      {"sequence": "TATCCTTCCATAACTATGCCAT", "sensor-assay potency score (higher = more potent)": -0.0646},
      {"sequence": "TAAATCTAGACTGAACTTCTGT", "sensor-assay potency score (higher = more potent)": 0.683}
    ]},
    {"target": "ACBD3", "assay": "pooled miR-30 sensor sort-seq; sequence = guide strand", "conditions": "shRNA", "values": [
      {"sequence": "TCTTCTTCTATCCGTCTCCTTT", "sensor-assay potency score (higher = more potent)": -0.731},
      {"sequence": "TTGCTGTGCAAGCTGGACTTGA", "sensor-assay potency score (higher = more potent)": -0.769},
      {"sequence": "TTTTTCTTTGAAGAAGCGCAGT", "sensor-assay potency score (higher = more potent)": -0.812},
      {"sequence": "TTGAAGTCTTTGATCTGAGGTC", "sensor-assay potency score (higher = more potent)": -0.0448},
      {"sequence": "TAGTAGACTGATTTTGACCGCC", "sensor-assay potency score (higher = more potent)": 0.374},
      {"sequence": "TAAAGCTGCCATTATCTGCTGC", "sensor-assay potency score (higher = more potent)": -0.101},
      {"sequence": "TTAACTGACATCATATTACTTG", "sensor-assay potency score (higher = more potent)": 0.151},
      {"sequence": "TTAAATGTCATCTTCTGCCCAA", "sensor-assay potency score (higher = more potent)": 0.233},
      {"sequence": "TTCTTTTGGTCCATTCTCCAGG", "sensor-assay potency score (higher = more potent)": -0.756},
      {"sequence": "TAACTGACATCATATTACTTGG", "sensor-assay potency score (higher = more potent)": -0.575},
      {"sequence": "TTTCTCTTCACAACCGATGTTT", "sensor-assay potency score (higher = more potent)": -0.314},
      {"sequence": "TATTACTTGGTACAGTTGCATT", "sensor-assay potency score (higher = more potent)": -1.49}
    ]},
    {"target": "ACCN2", "assay": "pooled miR-30 sensor sort-seq; sequence = guide strand", "conditions": "shRNA", "values": [
      {"sequence": "TTTGACGTCGTCCAGGCTGAGG", "sensor-assay potency score (higher = more potent)": -1.49},
      {"sequence": "TCAGATTTGTTGAACTTCTTGG", "sensor-assay potency score (higher = more potent)": 1.11},
      {"sequence": "TTGAACGTGTAGCACTTTCCAT", "sensor-assay potency score (higher = more potent)": -0.501},
      {"sequence": "TATAGCAATATAGAGTCTGTAT", "sensor-assay potency score (higher = more potent)": -0.0507},
      {"sequence": "TTGCACAGCGTGACAGCAGGGA", "sensor-assay potency score (higher = more potent)": 0.305},
      {"sequence": "TTGAAGTCTTCAGCGCTGCAGA", "sensor-assay potency score (higher = more potent)": -0.498},
      {"sequence": "TTCATCCTGACTATGGATCTGC", "sensor-assay potency score (higher = more potent)": 0.145},
      {"sequence": "TGGATCTGCACTTTGATGCCTG", "sensor-assay potency score (higher = more potent)": -0.178},
      {"sequence": "TTTGCTGGGGATCTTGACCATG", "sensor-assay potency score (higher = more potent)": -1.14},
      {"sequence": "TTTTCATCTGCCATCTGTGTGT", "sensor-assay potency score (higher = more potent)": 0.238},
      {"sequence": "ATAGCGTGTGAAGACCACCTTG", "sensor-assay potency score (higher = more potent)": -0.485}
    ]}
  ]
}
